Data as given in PubChem BioAssay.
Activity calls are given as the source filed them.

tested on: XIP peptide (Xip251-270) binding; assay: small-molecule binders of XIP peptide, primary screen, biochemical, small-molecule microarray, fluorescence 635/667 nm, 0.1 µg/mL protein (AID 1182); conditions: fluorescent protein binding, 635 nm, higher = more signal, called active from +8 up or from −8 down

Composite z-score, inactive:
CCOC(=O)C[C@H]1[C@H](OC(=O)c2ccc(C(=O)c3ccccc3)cc2)[C@@H](NC(=O)c2ccc(-c3ccccc3)cc2)c2cc(OCCCO)ccc2N1C(=O)c1ccc2ccccc2n1 1.25
CN(C)c1ccc(C(O)C2C=CC3C(=O)N(c4ccccc4)C(=O)C3N2Nc2ccccc2F)cc1 (stereo unspecified) 0.324
CCCCCN1CC=CC23O[C@@H]4C=CCOC(=O)[C@@H]4[C@H]2C(=O)N(CCCCCCO)[C@@H]3C1=O (stereo partly specified) 0.282
C=C(COC)/C(=C/C[C@H](OC(=O)c1ccncc1)c1ccc(CO)o1)c1cc(C(=O)OC)ccc1OC -0.222
Cn1cccc1C(O)C1C=CC2C(=O)NC(=O)C2N1Nc1ccccn1 (stereo unspecified) -0.262
CC(C)N1CC=CC23O[C@@H]4C=CCCOC(=O)C4[C@H]2C(=O)N(CCCCCCO)[C@@H]3C1=O (stereo partly specified) -0.543
O=C1c2ccccc2[C@@]2(Cc3ccccc3N(C3CC3)C2=O)[C@H](c2ccc(CO)cc2)N1Cc1ccccc1C(F)(F)F -0.27
[N-]=[N+]=NCc1ccccc1C[C@]1(C(=O)NCc2ccccc2)N=C(c2ccc(OCCCO)cc2)O[C@H]1c1ccccc1N=[N+]=[N-] -0.649
COc1ccc([Si](C)(C)[C@@H]2[C@@H](CC(=O)N3CCC[C@H]3CO)O[C@]3(C(=O)N(Cc4cccc(N5CCC5=O)c4)c4ccccc43)[C@H]2C)cc1 1.07
COc1ccc(CCNC(=O)[C@@H]2c3ccccc3C(=O)N(c3ccc(C)cn3)[C@H]2c2ccc(CO)cc2)cc1 -1.02
O=C(CS)NCCCCCNC(=O)[C@@H]1C[C@@H]2C(=O)N[C@@H](Cc3ccccc3)C(=O)N2[C@@H]1c1ccc(O)cc1 0.508
C#C[C@@H](CC)O[Si](C#Cc1ccc(Oc2ccccc2)cc1)(C(C)C)C(C)C 0.0878
COCC(=C=CC[C@@H](O)c1ccccc1OCCO)CCO 0.291
C=CCOC(=O)[C@H]1[C@@H]2C(=O)O[C@@H](c3ccccc3)[C@@H](c3ccccc3)N2[C@@H](c2ccc(OCCOC(=O)[C@H]3C[C@H]4C(=O)N5CCC[C@H]5C(=O)N4[C@H]3c3cccc(OCCO)c3)cc2)[C@]12C(=O)Nc1ccc(I)cc12 2.54
CC(C)(C)OC(=O)CC[C@]1(C(=O)NCc2ccccc2)N=C(c2ccc(OCCCO)cc2)O[C@H]1c1ccccc1 0.124
COCCOC(=O)N1C(=O)[C@@]2(c3cc(C#Cc4ccc(OC)cc4)ccc31)[C@H](c1ccc(O)cc1)N1[C@H](c3ccccc3)[C@H](c3ccccc3)OC(=O)[C@H]1[C@@H]2C(N)=O -0.0296
C=CCN1C(=O)[C@]2(O[C@H](CCn3cc(CCO)nn3)[C@@H]([Si](C)(C)c3ccc(OC)cc3)[C@@H]2C)c2cc(N3CCOC3=O)ccc21 0.0616
O=C1O[C@@H](c2ccccc2)[C@@H](c2ccccc2)N2[C@@H](c3ccc(O)cc3)[C@]3(C(=O)Nc4ccccc43)[C@@H](C(=O)O)[C@H]12 1.27
C=CCOC(=O)[C@H]1[C@@H]2C(=O)O[C@@H](c3ccccc3)[C@@H](c3ccccc3)N2[C@@H](c2ccc(OCCOC(=O)[C@H]3C[C@H]4C(=O)N[C@@H](Cc5ccccc5)C(=O)N4[C@H]3c3ccc(O)cc3)cc2)[C@]12C(=O)Nc1ccccc12 2.32
CC(C)C[C@@H]1NC(=O)[C@H]2C[C@@H](C(=O)NCCCCCCN(C)C)[C@@H](c3cccc(OCCO)c3)N2C1=O 2.09
C/C=C\[C@@H](NCc1ccccc1Br)[C@@H](O)Cc1ccccc1 -0.0971
C=C(/C(=C/C[C@H](OC(=O)c1ccncc1)c1ccc(OCCO)cc1)c1cnc2ccccc2c1)C(C)C 0.782
O=C(CS)NCCCCCNC(=O)[C@H]1C[C@H]2C(=O)N3CCC[C@H]3C(=O)N2[C@H]1c1cccc(OCCO)c1 0.81
CCCCCN1CC=CC23O[C@@H]4C=CCOC(=O)[C@@H]4[C@H]2C(=O)N(C(CO)C(C)C)[C@@H]3C1=O (stereo partly specified) 0.824
Cc1ccc(S[C@]2(C(=O)NCC(F)(F)F)CC(=O)N(Cc3ccccc3Cl)[C@@H]2c2ccc(CO)cc2I)cc1 0.292
O=C1O[C@@H](c2ccccc2)[C@@H](c2ccccc2)N2[C@@H](c3ccc(OCCO)cc3)[C@]3(C(=O)Nc4ccccc43)[C@@H](C(=O)N3CCN(c4ncccn4)CC3)[C@H]12 0.0629
CC(C)=C1C(=O)C(c2ccccc2)=C2CN3C(=O)N(CCc4ccccc4)C(=O)[C@]3(Cc3ccc(F)cc3)[C@H]21 -0.391
N#Cc1ccc(NN2C(C(O)c3cccc4ccccc34)C=CC3C(=O)N(c4ccccc4)C(=O)C32)cc1 (stereo unspecified) 0.366
COC(=O)C1=CCC(c2cccc(Cl)c2)O1 (stereo unspecified) -0.0103
COCCCNC(=O)[C@@]1(CCS(=O)(=O)c2ccccc2)N=C(c2ccc(OCCCO)cc2)O[C@H]1c1ccccc1 1.3
COCCOC(=O)N1C(=O)[C@@]2(c3cc(C#Cc4ccc(OC)cc4)ccc31)[C@H](C(=O)N1CCN(c3ncccn3)CC1)[C@H]1C(=O)O[C@H](c3ccccc3)[C@H](c3ccccc3)N1[C@@H]2c1ccc(OCCO)cc1 0.115
CN(C)CCCNC(=O)[C@@H]1c2ccccc2C(=O)N(Cc2cc(F)cc(C(F)(F)F)c2)[C@H]1c1ccc(CO)cc1 0.782
CCCC[C@@H](O)C1=C(C)C[C@H]2C(=O)N(Cc3ccccc3)C(=O)[C@H]2[C@H]1CO -0.38
CC(C)OC(=O)C=C1C[C@@H](c2ccc(C#N)cc2)O[C@@H](c2ccc(C#N)cc2)O1 1.1
CN1C(=O)C2C(C1=O)C1C=C(CCCO)C2C(c2ccc(CN3CCCC3)cc2)N1C (stereo unspecified) 0.413
COc1ccccc1CN1C(=O)c2ccccc2[C@@H](C(=O)NCC(F)(F)F)[C@@H]1c1ccc(CO)cc1 -0.51
